# High-throughput results: PubChem BioAssay, National Center for Advancing Translational Sciences (NCATS)
# Compounds with a hit are over-represented: about 2.4% of the library has one in this group of screens.
# D2 PAM-1 – positive allosteric modulators of human D2 dopamine receptor. P14416. HEK293 T-REx D2, calcium flux, EC20 dopamine potentiation. potentiation, % at 10 µM. actives 0.34% (n = 340,000);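 active means potentiation over 3 SD above the plate norm, cut at about 30% in these data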
# Target sequence (P14416 whole entry, looked up): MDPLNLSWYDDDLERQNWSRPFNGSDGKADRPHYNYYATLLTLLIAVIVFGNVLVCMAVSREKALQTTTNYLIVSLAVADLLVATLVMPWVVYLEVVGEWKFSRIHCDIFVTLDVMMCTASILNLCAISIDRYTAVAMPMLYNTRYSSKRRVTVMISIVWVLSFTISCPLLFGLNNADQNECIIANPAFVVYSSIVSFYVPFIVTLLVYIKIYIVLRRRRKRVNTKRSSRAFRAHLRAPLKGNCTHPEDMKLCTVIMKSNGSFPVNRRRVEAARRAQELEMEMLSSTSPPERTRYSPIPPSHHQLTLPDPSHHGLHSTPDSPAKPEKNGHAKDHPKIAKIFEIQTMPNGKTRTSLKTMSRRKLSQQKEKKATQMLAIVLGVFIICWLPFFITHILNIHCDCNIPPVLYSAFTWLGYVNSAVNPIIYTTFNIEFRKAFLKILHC
#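 Cells plated with tetracycline inducer and held overnight at 30 C; calcium dye loaded 30–90 min at room temperature; baseline taken, compound added and read 180 s; EC20 dopamine then added and read 180 s.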
# D2 ag-1 – agonists of human D2 dopamine receptor; HEK293 T-REx D2 cells, calcium flux agonist mode; activation, % at 2 µM; actives 0.53% (n = 340,000); AID 485358;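 active means activation over 3 SD above normal in the single-dose calcium agonist read, cut at about 30% in these data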
#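 HEK293 Trex D2 cells, tetracycline-induced, o/n 30 C 5% CO2; no-wash Ca dye, RT 30–90 min; 10-cycle baseline, 23 nl cpd added, kinetic Ca read 180 s; agonist hits = positive Ca response.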
# D2 ag-2 – human D2 receptor agonism in beta-arrestin assay | P14416 | DiscoveRx PathHunter D2 beta-arrestin, luminescence, 90 min; 100% = 57 uM dopamine signal | actives 0.084% (n = 360,000) | AID 624465 | activation, % (concentration not given with the values); in the data active means activation above about 40%
#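 DiscoveRx PathHunter D2 beta-arrestin cells (2,100/well) attached overnight, then compound-stimulated 90 min at 37 C in HBSS/10 mM HEPES/0.1% Tween-20 buffer; beta-galactosidase complementation read by luminescence after 1 h at ambient temperature. Dopamine 57 uM final (EC100) as control.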
# D2 antagonist – D2 dopamine receptor (human) antagonism; HEK293 TREx D2 cells, calcium flux, dopamine EC80; inhibition, % at 10 µM; actives 2% (n = 340,000); AID 485344; in the data active means inhibition above about 30%; inactive means below that, where a call was filed
#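 In this primary screen, negative modulation is detected by tracking calcium flux after an EC80 dopamine challenge in inducible HEK293 T-REx D2 cells preexposed to test compound for 180 s.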
# D2 PAM-2 – human D2 receptor positive allosteric modulation. DiscoveRx D2 beta-arrestin cells, luminescence, 90 min; 100% = 57 uM dopamine signal. potentiation, % (concentration not given with the values). P14416. actives 0.23% (n = 360,000). AID 624464; in the data active means potentiation above about 50%
#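 PathHunter beta-arrestin assay in DiscoveRx D2 cells. Compounds were added with an EC20 of dopamine (50 nM final) for 90 min at 37 deg C. Luminescence was read 1 h after detection reagent, with 57 uM dopamine as the EC100 control.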
# Hits are given with their value; 0 = inactive; ? = inconclusive; - = not tested or not shown.
SMILES,D2 PAM-1,D2 ag-1,D2 ag-2,D2 antagonist,D2 PAM-2
CCc1ccccc1OCCCCN1CCCC1,0,0,0,46,0
COc1ccc(CCNC(=O)c2cc(Nc3ccccc3)nc3ccccc23)cc1OC,0,0,-,-,-
CCCCC1=CC2=C(c3ccco3)C(=O)C(C)(OC(=O)c3ccc(OC)cc3)C(=O)C2=CN1Cc1ccccc1 (stereo not drawn),0,0,0,0,0
Cn1nnc2cc(C(=O)N3CCC(c4ccccc4)C3)ccc21 (stereo not drawn),103,0,0,0,0
Cc1ccc(NC(=S)N(CCCN2CCCC(C)C2)Cc2ccco2)cc1C (stereo not drawn),0,-,0,46,0
Cc1c(NS(=O)(=O)c2ccc(NCCN3CCOCC3)c([N+](=O)[O-])c2)c(=O)n(-c2ccccc2)n1C,31,0,0,0,0
COc1ccc(-c2[nH]ncc2CN2CCC(C(=O)c3ccc(F)cc3)CC2)cc1,0,0,0,82.9,0
COc1cc2nc(/C=C/c3ccc(N(C)C)cc3)sc2cc1SC,0,67,0,0,0
CCCCOC(=O)c1ccc(OC(=O)c2cccnc2)cc1,0,0,0,31,0
CCn1c(SCc2ccccc2F)nc(=O)c2c(C(=O)OC)cc(C3CC3)nc21,0,-,-,-,-
Cc1ccc(NC(=O)NCCOCCn2c(=O)oc3ccccc32)cc1C,0,0,-,-,-
O=C(Nc1ccccc1)c1ccc(-c2ccccc2Cl)o1,0,0,0,0,0
CCOC(=O)c1ccc(NC(=O)CN2C(=O)COc3ccc(Cl)cc32)cc1,0,0,-,-,-
O=C(CSc1ncccn1)NCc1ccc(Cl)cc1,0,0,0,35.8,0
Cc1c(Cl)cccc1NC(=O)CN1CCN(CCO)CC1,0,0,0,31,0
CCc1ccc(C2NC(=O)c3[nH]nc(-c4cccc(OC)c4)c32)cc1 (stereo not drawn),0,0,-,-,-
COc1ccc(C)cc1NS(=O)(=O)c1cnc(N)nc1,-,0,-,-,-
Oc1cc(-c2ccccc2)c2ccccc2c1,0,0,45,0,0
Cc1cc(NS(=O)(=O)c2ccc(NC(=O)c3ccc([N+](=O)[O-])c(Cl)c3)cc2)no1,-,-,0,-,0
Cc1cccc(NC(=O)Cn2c(=O)oc3cc(S(=O)(=O)NCc4ccccc4)ccc32)c1,0,0,-,-,-
CC(C)N(C(C)C)S(=O)(=O)c1ccc(N2CCc3ccccc3C2)nc1,0,0,0,0,0
CCCOc1ccc(-c2c(C(=O)N/N=C/c3cccs3)nnn2-c2nonc2N)cc1,49,0,0,0,0
Cc1ccccc1N(CC(N)=O)S(C)(=O)=O,0,0,0,0,0
CCN(CC)C(=O)Cn1c(=O)cc(C)c2c(C)nn(C)c21,0,0,-,-,-
CCCc1cc(=O)n2[nH]c(C)c(-c3ccccc3)c2n1,-,-,0,-,0
SMILES,D2 PAM-1,D2 ag-1,D2 ag-2,D2 antagonist,D2 PAM-2
CCn1c(SCC(=O)N/N=C/c2ccc(C)o2)nnc1-c1ccccc1,0,0,0,57,0
CCOC(=O)c1c(NC(=O)Cn2c(=O)oc3ccccc32)oc(C)c1C(C)=O,0,0,0,30.5,0
OC(CN1CCN(c2ccccc2Cl)CC1)c1ccccc1 (stereo not drawn),0,0,0,86,0
CC(=O)c1ccc(NC(=O)[C@@H]2CCCN2C2=NS(=O)(=O)c3ccccc32)cc1,0,0,0,37,0
C/C(=N\NC(=O)CSCc1ccc([N+](=O)[O-])cc1)c1ccccc1O,0,0,0,77,0
CC(=O)N1CCN(c2ccc(NCc3ccc(C)s3)cc2)CC1,0,0,?,50,0
O=C(/C=C/c1cccc([N+](=O)[O-])c1)OC1CCCCC1=O (stereo not drawn),0,0,0,31,0
CC1=C/C(=N\OS(=O)(=O)c2ccccc2)C(C(C)C)=CC1=O,0,0,49,0,114
Cc1[nH]c(=O)c(C#N)c(C)c1Br,40.7,-,0,-,0
Cc1nc(Cl)sc1C(=O)Nc1ccccc1,0,0,0,0,0
CCOc1ccc(OCC)c2sc(C)nc12,36.9,0,0,0,0
O=C(Cn1ncc2c3ccccc3n(Cc3ccccc3F)c2c1=O)NCc1ccccc1Cl,0,0,-,-,-
CN1CCN(CCC(=O)N/N=C/c2ccccc2F)CC1,0,0,0,0,0
COc1ccc(CN2CCC(C(=O)c3ccc(F)cc3)CC2)cc1,0,0,0,78.5,0
CC(C)C(NS(=O)(=O)c1ccc2c(c1)oc(=O)n2C)C(=O)NCc1ccccc1 (stereo not drawn),0,-,-,-,-
COCCNC(=O)C1(C)CCN(Cc2ccc(C(C)C)cc2)C1 (stereo not drawn),-,-,0,-,0
CCOC(=O)C1(c2csc(N)n2)COC(=O)C1 (stereo not drawn),0,0,0,43.7,0
CCOC(=O)c1c(C)[nH]c(C)c1S(=O)(=O)N1CCC(C(=O)NCc2ccc(OC)cc2)CC1,0,0,-,-,-
N#Cc1sc2nc(C3CC3)cc(-c3ccccc3)c2c1N,0,0,0,0,0
Cn1nnnc1SCC(=O)N1CCCc2ccccc21,0,0,0,40.6,0
COc1ccc(NC(=O)C2=C(C)Nc3ncnn3C2c2ccc(O)cc2)cc1 (stereo not drawn),0,0,-,-,-
COc1ccc(CN2CCN(c3ccc(F)cc3)CC2)c(OC)c1OC,0,0,0,33,0
Cc1ccc(NC(=O)N2CCN(c3ncccc3C(F)(F)F)CC2)cc1,0,0,0,37,0
O=C(CCn1c(=O)oc2ccccc21)Nc1cccc(Cl)c1,0,0,0,0,0
CCN(CC)CCNCC(O)(c1ccc(Cl)cc1)c1ccc(Cl)cc1,0,-,0,-,0
SMILES,D2 PAM-1,D2 ag-1,D2 ag-2,D2 antagonist,D2 PAM-2
COc1ccc(OC)c(NC(=O)Cn2cnc3onc(-c4ccc(Cl)cc4)c3c2=O)c1,0,0,-,-,-
COc1ccc(-c2cc(C(=O)Nc3cccnc3Cl)no2)cc1,0,0,0,0,0
O=C(c1cnn2cccnc12)N1CCN(Cc2ccc3c(c2)OCO3)CC1,0,0,0,0,0
CCCCn1cc(S(=O)(=O)c2ccccc2)c(=O)c2cc(F)c(N3CCC(C)CC3)cc21,0,0,-,-,-
COC(=O)c1c(NC(=O)c2nc(SCc3cccc(C)c3)ncc2Cl)sc2c1CCCC2,0,0,-,-,-
Clc1c(Cl)c(Cl)c2n[nH]nc2c1Cl,0,0,0,38.1,0
Cc1cc(-c2cc(C(=O)NC3CCCC3)on2)nc(NCC2CC2)n1,0,0,0,33.4,0
COC(=O)c1ccc(NC(=O)CC2C(=O)N(c3cccc(OC)c3)C(=O)N2C(C)C)cc1 (stereo not drawn),0,0,-,-,-
CCCC[n+]1ccn(-c2nc3c([N+](=O)[O-])cccc3n2C)c1,0,0,0,34,0
Cc1ccc(-c2cc(C(=O)N(Cc3ccc(C(C)(C)C)cc3)Cc3ccco3)no2)cc1,0,0,-,-,-
CN(C)c1ccc(CNC(=O)c2ccc3c(c2)N(C)C(=O)C2CCCCN32)cc1 (stereo not drawn),0,0,-,-,-
O=C(Nc1cccc(Cl)c1)NC1CC2CCC(C1)N2Cc1ccco1 (stereo not drawn),0,0,0,64,0
